HIV RNase H inh-1 = inhibitors of HIV-1 reverse transcriptase RNase H; P04585; RT-RNase H RNA/DNA duplex cleavage, fluorescence; inhibition, % at 10 µM; 1.9% of 65,000 active; in the data active means inhibition above about 50%
HIV RNase H inh-2 = confirmation of HIV-1 reverse transcriptase RNase H inhibitors | shares compounds with HIV RNase H inh-1 | Recombinant RT RNase H, fluorescent RNA/DNA duplex cleavage | inhibition, % at 10 µM | 39% of 1,000 active; in the data active means inhibition above about 48%
* marks the source's active call; other numbers are inactive results. Many of the other results were omitted from the sample, so hits are more common in it than they were.

CCOC(=O)c1ccc(NS(=O)(=O)c2cnc[nH]2)cc1 was read as HIV RNase H inh-1 -8.4.
For COc1ccccc1-c1nnc(SCC(=O)NCc2c(C)c(Cl)cc(C(C)C)c2O)o1 the results were HIV RNase H inh-1 -13.8.
Screening COc1cccc(C2CC(=O)NC(SC)=C2C#N)c1 (centres undefined) returned HIV RNase H inh-1 -25.3.
`CSc1ccccc1C(=O)NCc1ccc2c(c1)OCO2` gave HIV RNase H inh-1 -1.0.
For O=C(O)c1cc(S(=O)(=O)Nc2ccc3c(c2)OCCO3)c(Cl)cc1Cl the results were HIV RNase H inh-1 -5.7.
O=C(Cn1c(NCCCO)nc2ccccc21)c1cccs1 was read as HIV RNase H inh-1 -8.5.
Screening Cc1ccnc(NC(=O)c2cc(S(=O)(=O)N3CCCCC3)ccc2Cl)c1 returned HIV RNase H inh-1 4.1.
`Cc1cc(-c2nn3c(-c4ccccc4)nnc3s2)c2ccccc2n1` gave HIV RNase H inh-1 82.1* and HIV RNase H inh-2 62.7*.
Screening O=C(O)CC(NC(=O)C(c1ccccc1)c1ccccc1)c1ccco1 (centres undefined) returned HIV RNase H inh-1 -11.9.
`Cc1c(CCC#N)c(N2CCN(C3CCCCC3)CC2)n2c(nc3ccccc32)c1C#N` gave HIV RNase H inh-1 12.1.
c1ccc(Cc2nnc3sc(-c4ccc5c(c4)OCO5)nn23)cc1 was read as HIV RNase H inh-1 85.1* and HIV RNase H inh-2 49.3.
`C=CCOc1c(Cl)cc(C2NC(=O)NC(C)=C2C(=O)OC)cc1Cl` (centres undefined) gave HIV RNase H inh-1 -40.7.
Screening Cc1ccc(CN(Cc2cccnc2)C(=O)CN2C(=O)COc3ccccc32)o1 returned HIV RNase H inh-1 -6.2.
Screening COC(=O)C1=C(C)NC(C)=C(C(=O)OC)C1c1ccccc1OCc1c(C)no[n+]1[O-] returned HIV RNase H inh-1 0.7.
For Cc1cc(NC(=O)CSc2nc(-c3ccco3)cc(C(F)(F)F)n2)no1 the results were HIV RNase H inh-1 -3.5.
Screening COc1cccc(NC(=O)N2CCN(Cc3nc4ccccc4c(=O)[nH]3)CC2)c1 returned HIV RNase H inh-1 -0.2.
For COc1ccccc1-c1cc(C(=O)N2CCN(c3ccc(F)cc3)CC2)no1 the results were HIV RNase H inh-1 72.0* and HIV RNase H inh-2 24.5.
`CCOC(=O)c1c(NC(=O)CSc2nnc(CNc3ccc(F)cc3)o2)sc(C(C)=O)c1C` gave HIV RNase H inh-1 21.4.
`COc1ccc(-n2c(SCC(=O)N3CCCC3)nc3c([nH]c4ccccc43)c2=O)cc1` gave HIV RNase H inh-1 87.2* and HIV RNase H inh-2 87.8*.
`Cc1cc(C)n(CCc2nc3c4ccccc4n(CC(=O)Nc4ccc(Cl)cc4F)c(=O)n3n2)n1` gave HIV RNase H inh-1 -9.2.
O=C(NS(=O)(=O)c1ccc2c(c1)OCCO2)c1ccccc1 was read as HIV RNase H inh-1 -6.7.
`O=C(CSc1nnc2c3cc(F)ccc3nc(-c3ccccc3)n12)N1CCOCC1` gave HIV RNase H inh-1 -26.2.
Screening COc1ccccc1-c1nnc2n1N=C(C(C)(C)C)CS2 returned HIV RNase H inh-1 -17.7.
Screening CCN1CCCC1CNC(=O)C1c2cc(OC)c(OC)cc2C(=O)N(C)C1c1cccnc1 (centres undefined) returned HIV RNase H inh-1 -12.8.
For COCCn1c(C)cc(C(=O)CSc2nnc3scc(-c4ccc(Cl)cc4)n23)c1C the results were HIV RNase H inh-1 20.1.
`CCCCOC(=O)CSc1nc(N)c(C#N)c(-c2ccc(OCC)cc2)c1C#N` gave HIV RNase H inh-1 -10.0.
For O=C(Cn1c(=O)oc2cc(S(=O)(=O)N3CCCC3)ccc21)NC1CCCc2ccccc21 (centres undefined) the results were HIV RNase H inh-1 65.1* and HIV RNase H inh-2 76.3*.
Screening CCCCCCNC(=O)Cc1nc2nc(C)cc(C)n2n1 returned HIV RNase H inh-1 -2.2.
`O=C1NC2NC(=O)N(C(Cc3ccccc3)C(=O)O)C2N1` (centres undefined) gave HIV RNase H inh-1 1.5.
O=C(CSc1nc2cc(S(=O)(=O)N3CCOCC3)ccc2o1)NC1CCCc2ccccc21 (centres undefined) was read as HIV RNase H inh-1 85.5* and HIV RNase H inh-2 inconclusive.
`Cc1ccc(-c2nnn(CC(=O)Nc3ccc(S(=O)(=O)N4CCC(C)CC4)cc3)n2)cc1` gave HIV RNase H inh-1 39.8.
Screening COc1ccccc1N(CC(O)CN1C(=O)NC(C)(C)C1=O)S(=O)(=O)c1ccc(C)cc1 (centres undefined) returned HIV RNase H inh-1 1.1.
Screening O=C(CSc1nc2ccccc2c(=O)n1-c1ccc(Cl)cc1)c1ccco1 returned HIV RNase H inh-1 27.3.
`CCN(CC)C(=O)CC(c1ccc(F)cc1)c1ccco1` (centres undefined) gave HIV RNase H inh-1 -16.5.
For CC(C)Oc1ccc(NC(=O)c2ccncc2)cc1 the results were HIV RNase H inh-1 0.7.
Clc1ccccc1-c1nnc2sc(-c3cccs3)nn12 was read as HIV RNase H inh-1 1.2.
CCOC(=O)c1cccc(NC(=O)CSc2nc3ccccc3c(=O)n2CCOC)c1 was read as HIV RNase H inh-1 4.5.
Fc1cccc(CN2CCN(c3ncccn3)CC2)c1 was read as HIV RNase H inh-1 -0.4.
For O=c1c2cc(Cl)ccc2[nH]c(=S)n1Cc1ccco1 the results were HIV RNase H inh-1 -31.6.
`c1ccc2sc(SN3CCOCC3)nc2c1` gave HIV RNase H inh-1 79.2* and HIV RNase H inh-2 37.0.
CCOC(=O)COc1ccc2c(c1)c(C(=O)OCC)c(C)n2CC was read as HIV RNase H inh-1 -19.2.
Screening O=C(CSc1nc2ccccc2o1)Nc1ccccc1 returned HIV RNase H inh-1 -45.6.
`CCc1ccccc1N1CSC2=C(C#N)C(c3cc(OC)c(OC)cc3OC)CC(=O)N2C1` (centres undefined) gave HIV RNase H inh-1 78.6* and HIV RNase H inh-2 63.4*.
COc1ccc(-c2cc(C(=O)Nc3c(C)nn(Cc4ccc(Cl)cc4)c3C)no2)cc1 was read as HIV RNase H inh-1 62.0* and HIV RNase H inh-2 -5.6.
For O=C(CSc1nnc(Cn2c(=O)sc3ccccc32)n1-c1ccccc1)Nc1nccs1 the results were HIV RNase H inh-1 0.9.
For O=C1C=C(NCc2ccco2)C2(CCCCC2)O1 the results were HIV RNase H inh-1 -5.4.
For CCN(CC(=O)Nc1ccc2c(c1)OCCO2)c1nc(-c2cccnc2)nc2ccccc12 the results were HIV RNase H inh-1 -25.4.
For Cc1cc(NC(=O)c2cc3n(n2)C(C(F)(F)F)CC(c2ccco2)N3)n(-c2ccccc2)n1 (centres undefined) the results were HIV RNase H inh-1 62.0* and HIV RNase H inh-2 44.2.
Screening c1ccc(OCc2nn3c(Cn4cnc5ccccc54)nnc3s2)cc1 returned HIV RNase H inh-1 38.1.
`COc1ccc2ccccc2c1C1CC(=O)N2CN(Cc3ccco3)CSC2=C1C#N` (centres undefined) gave HIV RNase H inh-1 6.4.
`CCCCNC(=O)c1sc(=S)n2c1[nH]c(=O)c1ccccc12` gave HIV RNase H inh-1 11.4.
Screening COC(=O)Nc1nnc(-c2ccccc2Cl)s1 returned HIV RNase H inh-1 -6.2.

Bioassay records as filed in PubChem BioAssay.
